# Only some compounds are listed: those with a hit (about 3% of all), similar ones and a draw of the others.
# ABHD5 PLIN5 PPI = inhibitors of human ABHD5-perilipin-5 interaction. Split G. princeps luciferase complementation, luminescence, 4 h. inhibition, % at 4 µM. 360,000 compounds, 0.78% hits. AID 602281;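 active = inhibition above the mean inhibition across every tested compound plus 3 SD, cut at about 22% in these data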;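 note: 0% = DMSO only wells and the 100% control is not disclosed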
# Target sequence (Q00G26 whole entry, looked up): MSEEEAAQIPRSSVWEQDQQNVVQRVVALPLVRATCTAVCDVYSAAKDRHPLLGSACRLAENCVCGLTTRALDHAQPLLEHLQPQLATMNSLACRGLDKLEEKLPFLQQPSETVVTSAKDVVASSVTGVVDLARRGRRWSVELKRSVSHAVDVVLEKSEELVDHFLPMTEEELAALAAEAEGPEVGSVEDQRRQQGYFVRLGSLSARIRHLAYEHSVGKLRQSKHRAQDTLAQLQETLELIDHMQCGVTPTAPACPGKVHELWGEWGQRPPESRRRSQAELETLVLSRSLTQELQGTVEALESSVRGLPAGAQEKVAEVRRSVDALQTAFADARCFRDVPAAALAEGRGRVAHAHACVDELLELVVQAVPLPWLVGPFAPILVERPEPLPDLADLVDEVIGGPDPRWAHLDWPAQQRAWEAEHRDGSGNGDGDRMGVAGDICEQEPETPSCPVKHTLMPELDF
# Target sequence (Q8WTS1 whole entry, looked up): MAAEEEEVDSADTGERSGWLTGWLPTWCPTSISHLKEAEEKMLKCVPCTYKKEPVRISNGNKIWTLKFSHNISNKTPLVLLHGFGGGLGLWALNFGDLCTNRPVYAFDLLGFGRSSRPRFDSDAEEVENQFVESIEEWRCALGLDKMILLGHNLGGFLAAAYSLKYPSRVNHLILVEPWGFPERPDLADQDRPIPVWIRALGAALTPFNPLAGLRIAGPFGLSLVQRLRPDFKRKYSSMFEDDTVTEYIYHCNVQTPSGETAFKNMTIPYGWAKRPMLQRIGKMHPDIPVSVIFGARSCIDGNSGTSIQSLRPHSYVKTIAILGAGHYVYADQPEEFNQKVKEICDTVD
# HIF-2a inh = blocks HIF-2a reporter activity; 360,000 compounds, 0.72% hits; AID 624352; inhibition, % at 18.8 µM; 786-0 RCC cells HIF-2a reporter, luciferase luminescence, overnight;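 active = inhibition of the luminescence signal of 40% or more relative to plate controls, in a single-dose primary screen at 18.75 µM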
# MITF TRPM1 inh = MITF TRPM1 promoter inhibition in SK-MEL-5 cells | AID 488899 | inhibition, % at 12.5 µM | 330,000 compounds, 0.83% hits | SK-MEL-5 TRPM1 promoter luciferase, 24 h;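 active = mean inhibition across replicates of 60% or more, whatever share of single replicates reaches that level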
# Peg3 prom inh = reduces Peg3 promoter-driven luciferase expression in HeLa; HeLa PEG-Prom luciferase reporter, luminescence, overnight; inhibition, % at 20 µM; 360,000 compounds, 1.7% hits;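 active = inhibition of at least 50% at 20 µM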
# CF NFkB inh = inhibitors of cystic fibrosis induced NF-kB | KKLEB NF-kB-GFP reporter, PAF-induced, GFP fluorescence overnight | inhibition, % at 5 µM | 360,000 compounds, 0.86% hits;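 active = at least 50% inhibition at 5 µM, scaled per plate between neutral and stimulator controls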;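 note: PAF is a Pseudomonas aeruginosa culture filtrate used as stimulus; plate controls were PAF-stimulated DMSO wells for no effect and unstimulated DMSO wells for full effect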
# KKLEB cytotox = counter-screen for CF NF-kB inhibitors: cytotoxicity | KKLEB CF airway cells viability, ATPlite luminescence, overnight; stronger effect = lower value; cells stimulated with P. aeruginosa culture filtrate | activity change (cytotoxicity), % at 5 µM | 360,000 compounds, 0.36% hits;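 active = corrected activity change at or below -50% at 5 µM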
# Starred values were filed as active, the others as inactive; . = no result given.
SMILES,ABHD5 PLIN5 PPI,HIF-2a inh,MITF TRPM1 inh,Peg3 prom inh,CF NFkB inh,KKLEB cytotox
CCN1C(N(C)CCc2c[nH]c3ccccc23)=N[C@@H](c2cccc(C(F)(F)F)c2)C(C(=O)OC)=C1C,1,7,-6,111*,23,-24
COc1ccc(S(=O)(=O)N2CCC3(CC2)CC(=O)c2ccccc2O3)cc1C,-4,5,4,-3,0,-2
Cc1ccc2nc3c(cc(C(=O)NCc4ccccc4)c(=N)n3CCCn3ccnc3)c(=O)n2c1,0,16,-11,54*,-22,7
CNC(=O)c1ccsc1NC(=O)c1ccc(S(=O)(=O)N2CCCc3ccccc32)cc1,0,21,.,55*,34,-3
CCOC(=O)c1[nH]c(C)c(C(=O)Nc2cc(OC)ccc2OC)c1C,5,-18,7,-14,23,-17
Cc1c(C(=O)NCC2CCCO2)oc2ccc(Br)cc12 (stereo unspecified),-8,-224,-69,-311,-4,-5
O=C(NS(=O)(=O)N1CCCC1)C1=C(N2CCCC2)COC1=O,5,-12,-3,15,8,6
COc1ccc2c(c1)CCN1C2CCN2C(=O)CCC21 (stereo unspecified),1,-2,-12,2,-6,11
O=C(Nc1cc(Cl)ccc1-n1cncn1)c1ccc([N+](=O)[O-])s1,1,25,62*,37,-21,2
CN(C)C(CNC(=O)C1CCN(S(=O)(=O)c2cccc(C(F)(F)F)c2)CC1)c1ccccc1 (stereo unspecified),3,-3,-7,1,-7,-1
O=C(Cc1ccc(Cl)cc1)c1c[nH]c(C(=O)NCc2cccnc2)c1,3,21,9,102*,31,-44
CC(=O)Nc1nonc1-c1nc2ccccc2n1CCC#N,-6,-2,2,7,-1,5
CC(=O)OCC(=O)[C@@]1(O)[C@H](C)C[C@H]2[C@@H]3CCC4=CC(=O)C=C[C@]4(C)[C@@]3(F)[C@@H](O)C[C@@]21C,0,21,-13,-10,69*,9
Cn1c(=Nc2ccc(N3CCOCC3)cc2)ccc2ccccc21,4,7,-8,8,-9,17
CCCCn1c(=N)n(CC(O)COc2ccc(C)cc2)c2ccccc21 (stereo unspecified),7,0,43,72*,-8,-6
CCOc1ccccc1C(c1c(O)nc(SC)[nH]c1=O)c1c(O)nc(SC)[nH]c1=O,6,3,.,-2,5,2
O=C(COC(=O)c1ccc(Br)cc1)NCc1ccccc1,0,15,-8,4,0,7
CCOC(=O)c1c(C)[nH]c(C(=O)OCC(=O)Nc2cc(Cl)ccc2OC)c1C,5,9,11,39,38,-40
CN(C)c1ccc(CCc2ccc(N)cc2)cc1,4,83*,43,-60,6,12
COc1ccc(/C=C2/Sc3ccc(C(=O)NCCN4CCCCCC4)cc3NC2=O)cc1,13,3,95*,105*,5,-8
COCCNC(=O)c1cc2c(=O)n3cccc(C)c3nc2n(Cc2ccncc2)c1=N,-4,10,-5,11,14,-2
COc1cc(NC(=O)c2ccc(-c3cccc([N+](=O)[O-])c3)o2)ccc1NC(=O)C(C)C,3,-2,-4,78*,-72,7
O=[N+]([O-])c1cc(CN2CCN(c3ccccc3)CC2)c(O)c2ncccc12,1,17,75*,59*,6,9
CCOc1cc(/C=C2\C(=O)N(c3nc(-c4ccc(Br)cc4)cs3)N=C2c2ccccc2)ccc1O,-1,15,-2,51*,-2,14
C[C@H]1CN([C@@H](C)CO)S(=O)(=O)c2ccc(Br)cc2O[C@@H]1CN(C)C(=O)Cc1cccnc1,2,7,.,22,-5,11
CC[C@@H](C)[C@@H]1CN([C@@H](C)CN2CCC[C@H]2CN2C(N)=NC[C@H]2CC(C)C)C(=N)N1CCc1ccc(Cl)c(Cl)c1,30*,1,8,-8,-9,-6
COc1ccc(NC(=O)C[C@H]2C(=O)N(C3CCCCC3)C[C@@H]2CSC)cc1,-2,-7,.,3,13,2
O=C(Nc1cccc(C(F)(F)F)c1)c1cccc2c(-c3cccnc3)coc12,-1,-6,.,6,-3,-13

# Screening data (PubChem)
